An excerpt weighted towards active compounds, which were near 11% of everything screened.
HTT cytoprotect – Huntington cell model cytoprotection by ATP luminescence; PC12 HTT-Q103 induced, cytoprotection, ATP luminescence, 40 h; Potency, µM (series often up to 56.4 µM), hits mostly activators; 0.14% of 230,000 active; further: nearly all actives have a fitted effect of over 45% in size
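PC12 cells with ecdysone-inducible HTT exon 1 Q103-GFP, induced with 100 nM tebufenozide and co-treated with library compounds in a dose series (1536-well, 1500 cells/well). Cytoprotection read as ATP content by ATPlite luminescence.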
HPGD block – inhibitors of human 15-hydroxyprostaglandin dehydrogenase (HPGD) | purified HPGD, NADH fluorescence kinetic, PGE2 substrate | 4.3% of 150,000 active | Potency, µM, hits mostly inhibitors | AID 894; active means well fitted inhibition curve with a large enough effect, not every such curve was filed as active; inconclusive means small, poorly fitted or top-dose-only effect, or another doubt; inactive means no such curve, though single readings can be large or run the other way
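NADH formation kinetics: reaction with 30 uM PGE2 and 1 mM NAD+ (final), 20 nM enzyme, Tris-HCl pH 8 with Tween 20, after 15 min compound preincubation at room temperature. Fluorescence change, last versus first of five reads.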
HTT aggregate – inhibitors of mutant huntingtin aggregate formation in PC12 cells. Potency, µM (doses to about 46.1 µM), actives largely listed as inhibitors. PC12 HttQ103-GFP aggregates, Acumen cytometry, 40 h. 1.1% of 220,000 active; further: nearly all actives have a fitted effect of over 60% in size
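Aggregates are detected as GFP objects 1–25 µm with signal 6 STDEV over background in lysates of induced PC12 cells. These carry Huntingtin exon 1 with 103 glutamines fused to GFP under an ecdysone promoter; compounds titrated.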
ALDH1A1 block – ALDH1A1 (human) enzyme inhibition; P00352; Purified ALDH1A1, NADH fluorescence, propionaldehyde substrate; Potency, µM (titrated, usually from 75.3 µM), most hits filed as inhibitors; 7.3% of 220,000 active; AID 1030; active means well fitted inhibition curve with a large enough effect, not every such curve was filed as active; inconclusive means small, poorly fitted or top-dose-only effect, or another doubt; inactive means no such curve, though single readings can be large or run the other way
CBFb-RUNX1 inh – inhibitors of human CBF-beta and RUNX1 interaction; 230,000 tested, under 10 active; AID 1477; Potency, µM (titrated, usually from 59.8 µM), usual class: inhibitors; Q01196+Q13951; AlphaScreen CBFb-His/RUNX1-biotin binding, biochemical
Target sequence (Q01196 whole entry, looked up): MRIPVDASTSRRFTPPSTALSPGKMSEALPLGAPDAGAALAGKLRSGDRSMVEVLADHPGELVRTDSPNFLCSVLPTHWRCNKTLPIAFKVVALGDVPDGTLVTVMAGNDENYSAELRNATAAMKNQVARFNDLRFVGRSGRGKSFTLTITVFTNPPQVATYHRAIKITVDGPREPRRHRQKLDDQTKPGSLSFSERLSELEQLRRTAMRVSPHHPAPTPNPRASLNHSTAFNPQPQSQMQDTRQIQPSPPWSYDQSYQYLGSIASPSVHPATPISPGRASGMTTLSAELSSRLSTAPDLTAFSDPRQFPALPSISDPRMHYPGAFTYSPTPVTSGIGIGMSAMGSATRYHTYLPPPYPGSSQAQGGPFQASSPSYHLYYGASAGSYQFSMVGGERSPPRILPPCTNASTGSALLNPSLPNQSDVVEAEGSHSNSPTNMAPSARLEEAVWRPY
Target sequence (Q13951 whole entry, looked up): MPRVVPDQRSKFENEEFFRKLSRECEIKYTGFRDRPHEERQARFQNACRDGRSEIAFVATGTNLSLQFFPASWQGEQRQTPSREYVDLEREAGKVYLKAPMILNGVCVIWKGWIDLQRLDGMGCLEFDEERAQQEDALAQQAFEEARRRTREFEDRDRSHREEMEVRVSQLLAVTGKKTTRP
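Bead-based AlphaScreen assay; binding partners His-tagged CBF-beta and biotinylated RUNX1 at 30 nM each. Compound exposure 15 min after a 20-min protein preincubation; bead step 90 min; all steps at room temperature.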
PNC inhibitor – perinucleolar compartment assembly inhibition. PC3M PTB-GFP, PNC prevalence imaging, 16 h; active compounds read low. activity change (PNC), negative = inhibition, % at 10 µM. 3.1% of 140,000 active. AID 2417;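 active means readout at or below -70, meaning at least 70% loss of cells showing the perinucleolar compartment, a nuclear body marking cancer cells; inconclusive means readout between -30 and a set limit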
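Read-out is percentage of cells bearing a perinucleolar compartment, from automated 20x imaging of fixed, Hoechst-stained PC3M PTB-GFP cells. Cells were seeded 4 h, then exposed 16 h to compound (23 nl of library stock) in duplicate plates.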
Hits are given with their value; n = inactive; u = inconclusive; x = not tested or not shown; [ ] = dose if it differs, or a comment. Unless noted, the call rests on the fitted dose curve; in most records, active means well fitted curve in the direction sought with a large enough effect; inconclusive means small, poorly fitted or top-dose-only effect, or another doubt; inactive means no such curve, though single readings can be large; an effect the other way counts as inactive or inconclusive.

SMILES | HTT cytoprotect | HPGD block | HTT aggregate | ALDH1A1 block | CBFb-RUNX1 inh | PNC inhibitor
CN(C(=O)CSc1nc2cc(C(=O)O)ccc2c(=O)n1Cc1ccccc1)C1CCS(=O)(=O)C1 (stereo not drawn) | n | x | n | n | n | x
CCOc1ccc(C(c2c(NC(=O)c3ccccc3)sc(C)c2C)N2CCN(C)CC2)cc1 (stereo not drawn) | n[10 µM] | u | n | u | n | -81
COCc1cc(S(=O)c2ccc(Cl)cc2)nc(C)n1 (stereo not drawn) | n | x | n[9.22 µM] | 17.8µM | n | x
COc1ccc(C(=O)N2CCC[C@@]3(CCN(c4cccc(-c5ccccc5)c4)C3)C2)cc1 | n | n | x | u | x | x
COc1cccc([C@@H]2Oc3ccc(Br)cc3C(=O)[C@H]2OC(=O)Nc2ccc(C)c(Br)c2)c1 | u | n | x | n | n | x
CCC(=O)Nc1ccc(C(=O)N/N=C/c2ccccc2[N+](=O)[O-])cc1 | n | n | n | 28.2µM | n | n
O=C(O)c1ccc(N/N=C/c2ccc(OC(=O)c3ccccc3Cl)cc2)cc1 | x | 25µM | n | n | n | u
CC(=O)O[C@@H]1C(=O)[C@@]2(C)[C@H](O)C[C@H]3OC[C@]3(OC(C)=O)[C@@H]2[C@H](OC(=O)c2ccccc2)[C@@]2(O)C[C@H](OC(=O)[C@@H](O)[C@@H](NC(=O)c3ccccc3)c3ccccc3)C(C)=C1C2(C)C (stereo in doubt) | n | n | x | n | n | x
O=C(CNc1ccccc1)N/N=C/c1ccc([N+](=O)[O-])cc1 | n[10 µM] | n | n | 3.5µM | n | n
O=C(Nc1ccc(F)c([N+](=O)[O-])c1)c1ccc2c(c1)C(=O)OC2=O | n[10 µM] | x | n[9.22 µM] | n | n | x
CCOC(=O)Nc1ccc(Cc2ccncc2)cc1 | n[10 µM] | x | n[9.22 µM] | n | n | x
N#CNC(=Nc1cccc(F)c1)SCc1ccccc1 | n[10 µM] | n | n | n | n | -102.6
Cc1ccc(NC(=S)NCC23C=CC(O2)C2C(=O)N(c4ccc(C)cc4)C(=O)C23)cc1 (stereo not drawn) | n[10 µM] | u | n | 1.26µM | n | n
CC(C)Cn1c(SCC(=O)N2CCN(S(=O)(=O)c3ccccc3)CC2)nc2ccccc21 | n[10 µM] | n | n | 13µM | n | n
CCCNc1nc2c(c(=O)n(C)c(=O)n2C)n1Cc1cccc(C)c1 | n[10 µM] | n | 14µM | n | n | u
CN(C)c1ccc(-n2cccc2/C=C/[N+](=O)[O-])cc1 | n | x | 25µM | u | n | x
CS(=O)(=O)N1CCN(c2ccccc2NC(=S)NC(=O)c2ccccc2[N+](=O)[O-])CC1 | n | x | n | 0.708µM | n | x
O=c1oc2ccccc2c(O)c1/C=C1\C=Nc2ccccc21 | n | 2.2µM | n | 13µM | n | n
Cc1cccc(CSc2cn(CC(=O)N3CCOCC3)c3ccccc23)c1 | n[10 µM] | n | n | u | n | n
O=C(CSc1ccc(-c2ccccc2)nn1)N1CCN(c2ccccc2)CC1 | n[10 µM] | n | u | 22µM | n | n
CN1CCN(c2ccc(C(=O)c3ccc(Br)cc3)cc2[N+](=O)[O-])CC1 | n | x | n | n | n | x
COc1ccc(-c2nn(C)c(=O)[nH]2)cc1 | n[10 µM] | x | n[9.22 µM] | n | n | x
O=C(c1ccc(S(=O)(=O)Cc2ccccc2Cl)c([N+](=O)[O-])c1)N1CCN(c2ccccn2)CC1 | n | x | 16µM | 18µM | n | x
CCOC(=O)c1ccc2c(c1)NCc1cccc(OC)c1O2 | n[10 µM] | x | n[9.22 µM] | n | n | x
O=C(NCCN1CCOCC1)c1cc(-c2ccc(Cl)cc2)on1 | n | n | n | n | n | n
SMILES | HTT cytoprotect | HPGD block | HTT aggregate | ALDH1A1 block | CBFb-RUNX1 inh | PNC inhibitor
Cc1ccc(S(=O)(=O)N(C)CC(=O)OCC(=O)c2c(N)n(C)c(=O)n(C)c2=O)cc1 | n[10 µM] | x | n | n | n | u
Cc1sc2ncnc(NCC3CCCO3)c2c1C (stereo not drawn) | n | n | u | n | n | n
C#C[C@]1(OC(C)=O)CCC2C3CCC4=CC(=O)CCC4C3CC[C@]21C (stereo partly drawn) | n | n | x | n | n | x
CN(C)S(=O)(=O)c1ccc(C(=O)Nc2nnc(SCc3cccc4ccccc34)s2)cc1 | n[10 µM] | u | n | u | n | -134.0
Cn1c(C(=O)N2CCN(Cc3ccccc3)CC2)cc2c(=O)n(C)c3ccccc3c21 | n | 15.8µM | n | u | n | n
CCN(CC)c1ccc2cc(-c3nc4ccccc4[nH]3)c(=O)oc2c1 | n[10 µM] | n | 0.32µM | n | u | -104
Fc1ccc(-c2c[nH]c(=S)n2Cc2ccccc2)cc1 | n[10 µM] | x | n | 0.35µM | n | x
CCOc1ccc(/C=N/NC(=O)CN2CCSCC2)cc1 | n[10 µM] | n | n | u | n | u

Compound activity from PubChem.
